Assay results: PubChem BioAssay (EPA / NIEHS)
Records with an inconclusive call do not appear. Calls of active or inactive are those of the source. How the source made its calls: active means hit-call score of the fitted dose curve at least 0.9, where 1 is the maximum; inconclusive means response in the unintended direction; inactive means score below 0.9.

What was measured:
[1] = molecular target: Cellular tumor antigen p53 (Homo sapiens) (UniProt P04637); assay: TOX21_p53_BLA_p2_ratio: Tox21 HCT-116 p53 Agonism Beta-lactamase Assay, Ratio, Phase 2 (AID 2283592)
Cellular tumor antigen p53 (Homo sapiens), sequence (P04637 whole entry, looked up): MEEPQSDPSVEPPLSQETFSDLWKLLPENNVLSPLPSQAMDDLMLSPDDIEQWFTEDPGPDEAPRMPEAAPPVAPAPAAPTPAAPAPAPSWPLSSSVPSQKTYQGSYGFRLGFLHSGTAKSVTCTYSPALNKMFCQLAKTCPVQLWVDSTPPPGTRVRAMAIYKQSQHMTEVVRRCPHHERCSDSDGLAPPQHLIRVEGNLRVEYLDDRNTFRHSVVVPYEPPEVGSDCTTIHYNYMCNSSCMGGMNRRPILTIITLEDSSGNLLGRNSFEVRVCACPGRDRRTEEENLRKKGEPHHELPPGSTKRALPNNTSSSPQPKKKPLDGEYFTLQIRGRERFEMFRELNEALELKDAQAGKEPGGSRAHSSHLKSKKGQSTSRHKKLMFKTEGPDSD
How it was run: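 HCT116 cells carrying a p53-responsive beta-lactamase reporter were plated, incubated 5 h at 37C, then dosed with compounds in DMSO (217-fold dilution) for 16 h. CCF4-AM substrate was added for 2 h at room temperature; the 460/530 nm emission ratio gave gain-of-signal activity relative to DMSO.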

[2] = molecular target: Cellular tumor antigen p53 (Homo sapiens) (UniProt P04637); assay: TOX21_p53_BLA_p3_ratio: Tox21 HCT-116 p53 Agonism Beta-lactamase Assay, Ratio, Phase 3 (AID 2283596)
How it was run: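 HCT116 p53-bla cells (4000/well) given compound in DMSO (217-fold dilution) after 5 h, incubated 16 h at 37C. CCF4-AM substrate 2 h at room temperature; 460/530 nm emission ratio, gain fitted against DMSO.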

[3] = TOX21_p53_BLA_p4_viability: Viability Assessment in the Tox21 HCT-116 p53 Agonism Beta-lactamase Assay, Phase 4 (AID 2283597);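 further: hits lower the luminescence signal meaning cytotoxicity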
How it was run: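 HCT116 p53-bla cells (4000/well) rested 5 h at 37C, then received compounds in DMSO (217-fold dilution) for 16 h at 37C, 5% CO2. CellTiter-Glo was added after the CCF4-AM read, and luminescence was read after 30 min at room temperature.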

[4] = TOX21_p53_BLA_p5_viability: Viability Assessment in the Tox21 HCT-116 p53 Agonism Beta-lactamase Assay, Phase 5 (AID 2283600)
How it was run: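 Cells were plated at 4000/well, rested 5 h at 37C, then given compounds in DMSO (217-fold dilution) for 16 h at 37C, 5% CO2. Following the CCF4-AM beta-lactamase read, CellTiter-Glo was added and luminescence was read after 30 min at room temperature.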

[5] = molecular target: Cellular tumor antigen p53 (Homo sapiens) (UniProt P04637); assay: TOX21_p53_BLA_p4_ratio: Tox21 HCT-116 p53 Agonism Beta-lactamase Assay, Ratio, Phase 4 (AID 2283601)
How it was run: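 HCT-116 p53 beta-lactamase reporter cells (4000/well) preincubated 5 h, then compound (217-fold dilution of DMSO stock) for 16 h at 37C. CCF4-AM substrate added 2 h at room temperature; 460/530 nm emission ratio fitted upward versus DMSO.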

[6] = molecular target: Cellular tumor antigen p53 (Homo sapiens) (UniProt P04637); assay: TOX21_p53_BLA_p5_ratio: Tox21 HCT-116 p53 Agonism Beta-lactamase Assay, Ratio, Phase 5 (AID 2283599)
How it was run: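 HCT-116 p53-bla cells (4000/well) plated 5 h, dosed with compound (217-fold DMSO dilution) for 16 h at 37 C; CCF4-AM substrate 2 h at room temperature. Activity is the 460/530 nm emission ratio (405 nm excitation), fitted in gain-of-signal direction versus DMSO.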

Measured: AC50

CC(=O)OCC[N+](C)(C)C
not listed: [6]
inactive: all other assays above

CN1CCC[C@@H]1CCO[C@](C)(c1ccccc1)c1ccc(Cl)cc1
not listed: [6]
inactive: all other assays above

OCl
not listed: [4]
inactive: all other assays above

COC(=O)CS
not listed: [4]
inactive: all other assays above

CCCCCCCC/C=C\CCCCCCCC(N)=O
not listed: [4]
inactive: all other assays above

O=C1CCCc2c1cc1ccc3cccc4ccc2c1c34
active: [2] 62.5 µM
not listed: [4]
inactive: all other assays above

COc1ccc(/C=C/c2cc(OC)cc(=O)o2)cc1
not listed: [4]
inactive: all other assays above

Cc1ccc(O)c(N)c1
inactive: all assays above

CC(C)c1ncc([N+](=O)[O-])n1C
inactive: [1] | [2] | [6] | [4]

CCN(CC)CCNC(=O)COc1ccc(OC)cc1
not listed: [3]
inactive: all other assays above

CN1CCc2c(c3ccccc3n2Cc2ccccc2)C1
inactive: [1] | [2] | [3] | [5]

CCOc1cc(NC(C)=O)ccc1C(=O)OC
not listed: [3]
inactive: all other assays above

NS(=O)(=O)c1cc(-c2nn[nH]n2)c(NCc2cccs2)cc1Cl
inactive: [1] | [2] | [6] | [4]

C1CCCNCCC1
inactive: [1] | [2] | [3] | [5]

C=CC(=O)OCCOCC(CC)(COCCOC(=O)C=C)COCCOC(=O)C=C
not listed: [3]
inactive: all other assays above

NS(=O)(=O)c1cc2c(cc1Cl)NC(C(Cl)Cl)NS2(=O)=O (configuration not stated)
inactive: [1] | [2] | [6] | [4]

CC(=O)c1ccc2ccc3ccccc3c2c1
active: [1] 85.8 µM | [6] 80.9 µM
inactive: [2]

CCCOC(=O)c1ccccc1O
inactive: [1] | [2] | [6] | [4]

O=C1OC(=O)C2CC=CCC12 (configuration not stated)
inactive: [1] | [2] | [6] | [4]

CN(C)CCN(Cc1ccccc1)c1ccccn1
inactive: [1] | [2] | [6]

C=Cc1ccccn1
inactive: [1] | [2] | [3] | [5]

NS(=O)(=O)c1ccc(Cl)c(S(N)(=O)=O)c1
inactive: [1] | [2] | [3] | [5]

CCCOCC(C)OCC(C)O (configuration not stated)
not listed: [3]
inactive: all other assays above

Cc1cnc(C)c(C)n1
not listed: [3]
inactive: all other assays above

CO[C@@]1(NC(=O)C2SC(=C(C(N)=O)C(=O)O)S2)C(=O)N2C(C(=O)O)=C(CSc3nnnn3C)CS[C@@H]21 (some centres not stated)
inactive: [1] | [2] | [3] | [5]

NC1=NCC2c3ccccc3Cc3ccccc3N12 (configuration not stated)
inactive: [1] | [2] | [3] | [5]

CC(=O)Oc1cc(C(C)C)c(OCCN(C)C)cc1C
inactive: [1] | [2] | [3] | [5]

CCCCCC(N)=O
not listed: [3]
inactive: all other assays above

Cc1cc(O)ccc1O
not listed: [3]
inactive: all other assays above

NC(=O)OCC(O)COc1ccc(Cl)cc1 (configuration not stated)
inactive: [1] | [2] | [6]

O=[N+]([O-])c1ccc(Oc2ccc([N+](=O)[O-])cc2)cc1
inactive: [1] | [2] | [6] | [4]

COc1ccc2c(c1OC)C(=O)O[C@@H]2[C@H]1c2c(cc3c(c2OC)OCO3)CCN1C
inactive: [1] | [2] | [3] | [5]

O=C(O)[C@H](O)c1ccccc1
inactive: [1] | [2] | [6] | [4]

CC(=O)c1ccc(Cl)c(Cl)c1Cl
inactive: [1] | [2] | [6] | [4]

CCNC(=O)C1CC(C)CCC1C(C)C (configuration not stated)
inactive: [1] | [2] | [3] | [5]

CC1CCCC(=O)C1=O (configuration not stated)
inactive: [1] | [2] | [3] | [5]

CCCc1nc2c(C)cc(-c3nc4ccccc4n3C)cc2n1Cc1ccc(-c2ccccc2C(=O)O)cc1
inactive: [1] | [2] | [6]

COC(=O)C(C)O (configuration not stated)
inactive: [1] | [2] | [6]

CC(=O)OCC(=O)[C@@]1(O)CC[C@H]2[C@@H]3CCC4=CC(=O)CC[C@]4(C)C3=CC[C@@]21C
not listed: [3]
inactive: all other assays above

CN1CCOC(c2ccccc2)c2ccccc2C1 (configuration not stated)
inactive: [1] | [2] | [3] | [5]
